Consider 31 molecules from PubChem BioAssay (EPA / NIEHS).

Values joined by “and” are separate entries in the source; they are usually repeats but may differ in a detail not shown here. Equal values may be shown once. Results filed as inconclusive are left out. Some structures have more than one record in an assay (separate samples or runs), and their calls can disagree. Active and inactive are the calls of the source. How the source made its calls: active means hit-call score of the fitted dose curve at least 0.9, where 1 is the maximum; inconclusive means response in the unintended direction; inactive means score below 0.9.

A short description of the assay: ACEA_ER_80hr: ACEA Biosciences xCELLigence Real-Time Cell Analysis on Estrogen Receptor Agonism for Proliferation (AID 2282667). The note with it: T47D proliferation, impedance (xCELLigence), 80 h. As for the experimental part: ACEA_ER is a cell-based, single-readout assay that uses T47D, a human breast cell line, with measurements taken at 80 hours after chemical dosing in a 96-well plate, although TO2 (mc0.srcf) used a 384-well plate. Differences in plate size can be ignored given data normalization.ACEA_ER_80hr is one of two assay component(s) measured or calculated from the ACEA_ER assay. It is designed to make measurements of real-time cell-growth kinetics, a form of growth reporter, as detected with electrical impedance signals by Real-Time Cell Electrode Sensor (RT-CES) technology.Data from the assay component ACEA_ER_80hr was analyzed into 1 assay endpoint. This assay endpoint, ACEA_ER_80hr_Positive, was analyzed in the positive analysis fitting direction relative to DMSO as the negative control and baseline of activity. Using a type of growth reporter, measures of the cells for gain-of-signal activity can be used to understand the signaling at the pathway-level as they relate to the gene ESR1. Furthermore, this assay endpoint can be referred to as a primary readout, because this assay has produced multiple assay endpoints where this one serves a signaling function. To generalize the intended target to other relatable targets, this assay endpoint is annotated to the nuclear receptor intended target family, where the subfamily is steroidal.
The xCELLigence system Multi-E-Plate stations were used to measure the time-dependent response to chemicals. Each compound was tested in an eight-point, 1:4 serial dilution series starting at a maximum final concentration of 100 uM. A maximum starting concentration of 0.5% DMSO was present in the 100 uM chemical samples and was diluted along with the test article dilution series. The screen was performed in biological duplicate using two separate, 96-well, E-Plates 96 for each dilution series (n = 2). Positive controls (MG132 and E2) and a negative control (assay media) were tested in quadruplicate on each testing plate. […] Reference compounds were tested with 8 concentrations with 1:5 serial dilutions. All screening was carried out by ACEA Biosciences, Inc. (San Diego, CA). T-47D cells purchased from ATCC were maintained in RPMI1640 media supplemented with 10% characterized fetal bovine serum (FBS). […] Cells were then detached and seeded in E-Plates 96 in assay medium. After overnight monitoring of growth once every hour, compounds were added to […] cells and remained in the medium until the end of the experiment. Cellular responses were then recorded once every 5 min for the first 5 h, and once every hour for an additional 100 h.
Consider `O=C(O)c1ccccc1`, for which the call was inactive.
As for `CC(=O)S[C@@H]1CC2=CC(=O)CC[C@]2(C)[C@H]2CC[C@@]3(C)[C@@H](CC[C@@]34CCC(=O)O4)[C@H]12`, the half-maximal activity concentration (AC50) – broadly, the concentration giving half of the maximal activity seen – was 10.7 µM (active) and 174 nM (active); the molecule was classed as inactive.
`O=C(c1ccccc1)C1CCCCC1`: the concentration at half-maximal activity (AC50) was 9.92 µM (active) and 6.21 µM (active) and 50 µM (active).
Regarding `CCSC(=O)N(CC(C)C)CC(C)C`, the call was inactive.
For the molecule `CCCCOC(=O)[C@@H](C)Oc1ccc(Oc2ccc(C(F)(F)F)cn2)cc1`, the AC50 is 13.7 µM (active).
`CCCCN(CCC(=O)OCC)C(C)=O`: the result was inactive.
Take `C#C[C@]1(O)CC[C@H]2[C@@H]3CCC4=CC(=O)CC[C@@H]4[C@H]3CC[C@@]21CC`: the AC50 was 2.58 nM (active) and 3.4 nM (active) and 143 nM (active).
As for `O=C(Nc1ccc([N+](=O)[O-])cc1Cl)c1cc(Cl)ccc1O`, the molecule was classed as inactive.
The same measure, in the same setting: the result for `CCCCC(CC)CN1C(=O)C2C3C=CC(C3)C2C1=O` (configuration not stated) reads “inactive”; that for `CCOC(=O)C(C)Oc1ccc(Oc2cnc3cc(Cl)ccc3n2)cc1` (configuration not stated), “inactive”.
On to `C[C@]12C[C@H](O)[C@H]3[C@@H](CCC4=CC(=O)CC[C@@]43C)[C@@H]1CC[C@@H]2C(=O)CO`, for which the AC50 was 32.8 nM (active) and 26.6 nM (active) and 102 nM (active).
Turning to `OB(O)O`, the molecule was called inactive.
As to `O=C(c1ccc(O)cc1O)c1ccc(O)cc1O`, the AC50 was 756 nM (active) and 805 nM (active) and 548 nM (active).
With `CCCCOC(=O)C(C)Oc1ccc(Oc2ccc(C(F)(F)F)cn2)cc1` (configuration not stated), the AC50 was 0.0178 µM (active).
Take `CCN(Cc1c(F)cccc1Cl)c1c([N+](=O)[O-])cc(C(F)(F)F)cc1[N+](=O)[O-]`: the AC50 is 2.12 µM (active).
As for `COc1c(Cl)ccc(Cl)c1C(=O)O`, the outcome was inactive.
On to `CC1(C)C(C=C(Cl)Cl)C1C(=O)OCc1cccc(Oc2ccccc2)c1` (configuration not stated), for which the result was inactive.
In the case of `CCCOC(=O)c1ccc(C(=O)OCCC)nc1`, the molecule was classed as inactive.
Still for that read-out and setting: the result for `CCOC(=O)NCCOc1ccc(Oc2ccccc2)cc1` reads “inactive”.
On to `Cc1nn(C)c(Oc2ccccc2)c1C=NOCc1ccc(C(=O)OC(C)(C)C)cc1`, for which the concentration at half-maximal activity (AC50) was 0.00439 µM (active).
In the case of `N[C@@H](Cc1cc(I)c(Oc2ccc(O)c(I)c2)c(I)c1)C(=O)O`, the concentration at half-maximal activity (AC50) was 40 µM (active) and 25 µM (active).
In the case of `CCCN(CCC)c1c([N+](=O)[O-])cc(C(F)(F)F)c(N)c1[N+](=O)[O-]`, the molecule was classed as inactive.
For the molecule `CCCN(CCC)C(=O)SCC`, the molecule was classed as inactive.
`CCN(CC)C(=O)c1cccc(C)c1`: the molecule was classed as inactive.
Same read-out and setting: the result for `COC(=O)c1ccccc1C(=O)O` reads “inactive”; that for `C#CCOC(=O)[C@@H](C)Oc1ccc(Oc2ncc(Cl)cc2F)cc1`, “inactive”.
Consider `C[C@]12CC[C@@H]3c4ccc(O)cc4C[C@@H](CCCCCCCCCS(=O)CCCC(F)(F)C(F)(F)F)[C@H]3[C@@H]1CC[C@@H]2O` (some centres not stated), for which the concentration at half-maximal activity (AC50) was 6.15 µM (active) and 9.53 µM (active).
On the same count and under the same terms, to `CCOC(=O)c1ccc(O)cc1` belongs 11.4 µM (active) [middle of 4 runs]; to `CCCCN(CCCC)C(=S)S`, 89.4 µM (active).
`CC(C)CCCCCCc1ccc(O)cc1`: the half-maximal activity concentration (AC50) was 320 nM (active) [middle of 4 runs].
`COCCO`: the molecule was classed as inactive.
